About 940 (67%) of roughly 1,400 compounds were called active. Not shown: some 27% with an inconclusive outcome. Calls come from the whole dose curve. The set was probably picked from earlier hits. These entries were drawn from the full list.
What follows are molecules tested against Atrial natriuretic peptide receptor 2 (Homo sapiens) (UniProt P20594) (assay: Natriuretic polypeptide receptor (hNpr2) antagonism - Subtype selectivity assay). Details: HEK293 hNpr2 GloSensor cGMP luminescence, CNP-stimulated.
Chain of Atrial natriuretic peptide receptor 2 (Homo sapiens) (P20594 whole entry, looked up): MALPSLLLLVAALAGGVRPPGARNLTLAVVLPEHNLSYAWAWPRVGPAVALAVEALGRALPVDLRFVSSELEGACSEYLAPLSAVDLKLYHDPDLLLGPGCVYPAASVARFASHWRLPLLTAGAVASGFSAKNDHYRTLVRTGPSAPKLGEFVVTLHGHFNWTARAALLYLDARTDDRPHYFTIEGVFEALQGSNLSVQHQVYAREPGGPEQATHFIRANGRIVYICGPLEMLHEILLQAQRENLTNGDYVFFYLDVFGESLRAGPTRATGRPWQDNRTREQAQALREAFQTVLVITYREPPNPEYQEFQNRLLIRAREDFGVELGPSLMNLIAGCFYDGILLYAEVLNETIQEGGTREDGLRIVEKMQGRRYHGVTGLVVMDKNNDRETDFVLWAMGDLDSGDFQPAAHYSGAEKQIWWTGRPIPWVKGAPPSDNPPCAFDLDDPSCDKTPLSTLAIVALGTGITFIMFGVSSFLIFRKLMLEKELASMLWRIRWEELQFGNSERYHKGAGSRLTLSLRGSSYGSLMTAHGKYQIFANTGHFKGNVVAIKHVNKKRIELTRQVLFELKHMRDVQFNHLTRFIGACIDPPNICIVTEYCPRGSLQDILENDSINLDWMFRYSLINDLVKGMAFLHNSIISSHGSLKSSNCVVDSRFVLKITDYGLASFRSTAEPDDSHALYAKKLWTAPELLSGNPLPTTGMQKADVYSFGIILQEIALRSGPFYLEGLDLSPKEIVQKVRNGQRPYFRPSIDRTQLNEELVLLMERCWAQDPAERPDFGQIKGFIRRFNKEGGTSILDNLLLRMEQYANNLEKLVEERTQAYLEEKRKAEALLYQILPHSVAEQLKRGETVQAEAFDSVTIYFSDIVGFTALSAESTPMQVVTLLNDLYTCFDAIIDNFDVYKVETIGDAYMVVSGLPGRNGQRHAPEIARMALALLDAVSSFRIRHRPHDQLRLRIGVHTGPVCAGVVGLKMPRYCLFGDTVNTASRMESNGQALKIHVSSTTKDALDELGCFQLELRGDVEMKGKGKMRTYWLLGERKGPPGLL
Protocol: F. Fan, B. F. Binkowski, B. L. Butler, P. F. Stecha, M. K. Lewis, K. V. Wood, Novel genetically encoded biosensors using firefly luciferase. ACS Chem Biol 3, 346-351 (2008).
PROTOCOL TABLE (as described by Inglese J, Shamu CE and Guy RK. 2007) SEQUENCE No. (e.g., 1, 2, 3, etc.); PARAMETER (e.g., Cells, Incubation, Reagent, etc.); VALUE and DESCRIPTION. 1. Cells. Seed 1500 HEK293 cGMP-sensor cells expressing hNpr2 per well in 4uL into Greiner 1536-well white/solid bottom high base, TC plates. 2. Incubation. Incubate plated cells at 37C in 5% CO2, 95% RH overnight. 3. Reagent. Add 1uL per well GloSensor reagent from Promega (2% final concentration) or CO2 independent media vehicle control to respective columns of Greiner 1536-well plates. 4. Incubation. Incubate plated cells at ambient temperature for 2 h., protect from light. 5. Compounds. Library compounds and DMSO vehicle control added at 23nL per well, transferred by Pin Tool. 6. Incubation. Incubate plated cells for 30 min. at ambient temperature, protect from light. 7. Detector. GloSensor baseline pre-read luminescence measured using CCD-based camera (Viewlux). 8. Compound. Add 1uL of hNppC peptide to 1 nM final concentration to stimulate hNpr2 or CO2 independent media as vehicle control. 9. Incubation. Incubate treated cells at ambient temperature for 20 min., protect from light. 10. Detector. GloSensor post-hNppC luminescence measured using CCD-based camera (Viewlux). NOTES (numbers refer to Sequence numbers above) 1. HEK293 cells expressing hNpr2 and GIP/pGS-40F were grown to 85-95% confluence (48-72 h) in T175 culture flasks (CO2 independent media supplemented with 10% FBS, 1% Pen/Strep antibiotics, and 1 ug/mL puromycin). Trypsinize and harvest cells from T175 culture flasks and filter through 40 um cell strainer. Cells counted with Invitrogen Countess (30,000,000 - 50,000,000 cells/flask). Cells diluted to a final concentration of 375 cells/uL in CO2 independent media and a Millipore multidrop used to dispense 1500 cells per well (4uL/well) into 13 1536-well Greiner White/Solid bottom, high base tissue-culture treated (TC) plates and one Aurora 1536-well Black/Clear bottom, low base, TC plate (for visual inspection of cell health throughout the duration of the assay). 2. Cells incubated for 24 h. at 37C in 95% RH incubator with metal lid having gas-exchange holes. 3. Prepare GloSensor Reagent (Promega): Reconstitute GloSensor luciferase substrate by adding 8.2mL Hepes buffer to 250mg substrate, mix well, protect from light and stored at -80C. Prepare a fresh 12% GloSensor solution in CO2 independent supplemented plating media (see above). Mix well and store at ambient temperature, protected from light. 1uL 12% GloSensor Luciferase Reagent added (2% final concentration) to respective columns of 13 x 1536-well Greiner plate with BioRaptr, 1uL CO2 independent plating media added to respective columns as vehicle control with BioRaptr. 4. Cells incubated for 2 h. at ambient temperature, protected from light with metal lid having gas-exchange holes. 5. 23nL of library compounds or DMSO vehicle control transferred to 13 Greiner white/solid bottom high base, TC plates in 11 interplate 1:3 titrations (see Yasgar, A. et al. 2008) with Pintool. 6. Cells incubated for 30-50 min. at ambient temperature protected from light with metal lid having gas-exchange holes. 7. Read cellular baseline GloSensor luminescence in presence of test library compounds on the ViewLux [Exposure = 10 s.; Gain = High; Speed = Slow; and Binning = 2X.] 8. hNppC peptide agonist solution prepared at 1 mM (in H2O) stock concentration. From this a working dilution was prepared at 6 nM in CO2 Independent media. 1uL of 6 nM hNppC agonist (1 nM final concentration) or CO2 Independent media vehicle control dispensed into respective columns of 13 x Greiner 1536-well white/solid bottom, tissue culture plates with BioRaptr. 9. Cells incubated for 20 min. at ambient temperature, protected from light with metal lid having gas-exchange holes. 10. […]
Note: nearly all actives have a fitted effect of over 70% in size.
Potency is the fitted concentration of half-maximal effect.

Row | Structure (SMILES) | Potency
1 | CCC(CC)c1cc([C@H]2CN3CC[C@H]2C[C@@H]3CNC(=O)NCc2ccccc2)nc(-c2ccncc2)n1 | 12.2 µM (active)
2 | COc1cc2c(cc1OCc1ccncc1)NC(=O)C21CCN(c2ncc(F)cn2)CC1 | 39.6 µM (active)
3 | COc1cc2c(cc1Oc1cccc(N(C)C)c1)NC(=O)C21CCN(c2cnccn2)CC1 | 19.3 µM (active)
4 | COc1cc2c(cc1Oc1cccc(N(C)C)c1)NC(=O)C21CCN(CCC(C)C)CC1 | 28 µM (active)
5 | CCC(CC)c1cc([C@H]2CN3CC[C@H]2C[C@@H]3CNS(=O)(=O)Cc2ccccc2)nc(-c2ccncc2)n1 | 21.7 µM (active)
6 | COc1cc2c(cc1Oc1cccc(N(C)C)c1)NC(=O)C21CCN(Cc2ccccn2)CC1 | 21.7 µM (active)
